Assay results taken from PubChem BioAssay (NCATS).
Records with an inconclusive call do not appear. Calls of active or inactive are those of the source. The call rests on the fitted dose curve; in most records, active means well fitted inhibition curve with a large enough effect; inconclusive means small, poorly fitted or top-dose-only effect; inactive means no such curve, though single readings can be large or run the other way.

assay: qHTS Screen of the MIPE 4.0 Collection Against Ewings Sarcoma (RDES) (AID 1259252); details: RD-ES Ewing sarcoma viability, CellTiter-Glo, 48 h; series mostly up to 45.8 µM; viability (percent of control): at the top concentration; further: nearly all actives have a fitted effect of over 35% in size;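 on viability (percent of control): 100% = DMSO-treated cells and 0% = medium-only wells without cells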
In short: (§1)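 Measured: ATP luminescence (CellTiter-Glo) 10 min after reagent addition, following 48 h drug treatment. Relative luciferase units converted to percent activity, with no-cell wells as full and DMSO wells as zero inhibition.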
Potency means the concentration at half of the fitted maximal effect.

| SMILES | Potency | viability (percent of control) |
| --- | --- | --- |
| COC1=CC(C)=C[C@@H](C)[C@@H](O)[C@@H](C)CC(C)=CC=C[C@H](OC)[C@H]([C@@H](C)[C@@H](O)[C@H](C)[C@@]2(O)C[C@@H](O)[C@H](C)[C@@H](C(C)C)O2)OC1=O | 0.0059 µM (active) | – |
| O=S(=O)(F)Cc1ccccc1 | 0.0418 µM (active) | – |
| O=C(Oc1ccc([N+](=O)[O-])cc1)N1CCN(Cc2cccc(Oc3ccccc3)c2)CC1 | – | 95% (inactive) |
| CC(C)N(CCNC(=O)CN1CCCC1=O)C(C)C | – | 119% (inactive) |
| O=C(N[C@@H](COc1ccc2[nH]c(=O)[nH]c2c1)c1ccccc1)c1cccn(Cc2ccc(F)c(F)c2)c1=O | 23.5 µM (active) | – |
| N=c1c2c(-c3ccccc3)c(-c3ccccc3)n(Cc3ccccc3)c2ncn1C1CCC(O)CC1 (configuration not stated) | 1.18 µM (active) | – |
| COc1ccc(CC2NCCc3cc(OC)c(OC)cc32)cc1OC (configuration not stated) | 23.5 µM (active) | – |
| CC=C(C)C(=O)N[C@@H](c1ccccc1)[C@@H](O)C(=O)O[C@H]1C[C@@]2(O)[C@@H](OC(=O)c3ccccc3)[C@@H]3[C@]4(OC(C)=O)CO[C@@H]4C[C@H](O)[C@@]3(C)C(=O)[C@H](OC(C)=O)C(=C1C)C2(C)C | – | 12% (inactive) |
| CC(=CCCC1=CCC(C2=CC(=O)OC2O)OC1O)CCC1=C(C)CCCC1(C)C (configuration not stated) | 18.7 µM (active) | – |
| CCCCCC[C@H]1C(=O)O[C@H](C)[C@H](NC(=O)c2cccc(NC=O)c2O)C(=O)O[C@@H](C)[C@@H]1OC(=O)CC(C)C | 0.0418 µM (active) | – |
| O=C(Oc1ccc([N+](=O)[O-])cc1)N1CCC(C(O)(c2ccc3c(c2)OCO3)c2ccc3c(c2)OCO3)CC1 | 16.6 µM (active) | – |
| NC1=NC(=O)N2CC12 (configuration not stated) | – | 117% (inactive) |
| CCN(CC)C(=O)c1ccc(C2=CC3(CCNCC3)Oc3cccc(O)c32)cc1 | – | 117% (inactive) |
| C[C@@H]1CC[C@H]2[C@@H](C)C(=O)O[C@@H]3O[C@@]4(C)CC[C@H]1[C@]32OO4 | 18.7 µM (active) | – |
| CN(C)NC(=O)CCC(=O)O | 26.4 µM (active) | – |
| C[C@](O)(COc1ccc(C#N)cc1)C(=O)Nc1ccc(C#N)c(C(F)(F)F)c1 | – | 92.4% (inactive) |

assay: qHTS Screen of the MIPE 4.0 Collection Against Ewings Sarcoma (TC71) (AID 1259253); details: TC71 Ewing sarcoma viability, CellTiter-Glo, 48 h; series mostly up to 45.8 µM; viability (% of DMSO): at the top concentration; further: nearly all actives have a fitted effect of over 40% in size;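 on viability (% of DMSO): 100% = DMSO-treated cells and 0% = medium-only wells without cells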
In short: as §1

| SMILES | Potency | viability (% of DMSO) |
| --- | --- | --- |
| CCOC(=O)Nc1ccc(NCc2ccc(F)cc2)cc1N | 29.6 µM (active) | – |
| O=S(=O)(F)Cc1ccccc1 | – | 104% (inactive) |
| CCc1c(C(=O)C(N)=O)c2c(OCC(=O)O)cccc2n1Cc1ccccc1 | 20.9 µM (active) | – |
| c1ccc(CCCN2CCN(CCOC(c3ccccc3)c3ccccc3)CC2)cc1 | 16.6 µM (active) | – |
| CCOC(=O)c1c(C(C#N)=CN)c2ccc(Cl)c(Cl)c2n1C | – | 123% (inactive) |
| CC(O)=C(C#N)C(=O)Nc1cc(Br)ccc1Br | 23.5 µM (active) | – |
| CN1[C@H]2CC(O)C[C@H]1[C@H]1O[C@H]12 (some centres not stated) | 26.4 µM (active) | – |
| CC(C)[C@H]1C(=O)N[C@H](CO)Cc2c[nH]c3cccc(c23)N1C | – | 107% (inactive) |
| CN1CCN(c2ccc([N+](=O)[O-])c3no[n+]([O-])c23)CC1 | 23.5 µM (active) | – |
| CCOC(=O)c1cncn1[C@H](C)c1ccccc1 | – | 128% (inactive) |
| CCN(CC)C(=O)c1ccc(C2=CC3(CCNCC3)Oc3cccc(O)c32)cc1 | – | 112% (inactive) |
| NC1CC1c1ccccc1 (configuration not stated) | – | 113% (inactive) |
| C[C@@H]1CC[C@H]2[C@@H](C)C(=O)O[C@@H]3O[C@@]4(C)CC[C@H]1[C@]32OO4 | 3.72 µM (active) | – |
| Oc1ccc2c3c1O[C@H]1c4[nH]c5c(c4C[C@@]4(O)[C@@H](C2)N(CC2CC2)CC[C@]314)C[C@@]1(O)[C@H]2Cc3ccc(O)c4c3[C@@]1(CCN2CC1CC1)[C@H]5O4 | – | 120% (inactive) |
| CC[C@H]1C=CC=CC[C@@H](C)[C@H](O)[C@@](C)(O)C(=O)[C@@H](C)[C@H](O)[C@@H](C)C(=O)[C@@H](C)[C@H](O)[C@@H](C)C=CC(=O)O[C@@H]2[C@@H](C)[C@H](CC1)O[C@]1(CC[C@H](C)[C@H](C[C@@H](C)O)O1)[C@H]2C | 0.0118 µM (active) | – |
| Cc1c(C(=O)c2cccc3ccccc23)c2cccc3c2n1[C@H](CN1CCOCC1)CO3 | 26.4 µM (active) | – |

assay: qHTS Screen of the MIPE 4.0 Collection Against Ewings Sarcoma (EW8) (AID 1259255); details: EW8 Ewing sarcoma viability, CellTiter-Glo, 48 h; series mostly up to 45.8 µM; viability: at the top concentration; further: nearly all actives have a fitted effect of over 35% in size;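 on viability: 100% = DMSO-treated cells and 0% = medium-only wells without cells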
In short: as §1

| SMILES | viability | Potency |
| --- | --- | --- |
| O=C(Oc1ccc([N+](=O)[O-])cc1)N1CCN(Cc2cccc(Oc3ccccc3)c2)CC1 | 98% (inactive) | – |
| CCOC(=O)c1c(C(C#N)=CN)c2ccc(Cl)c(Cl)c2n1C | 103% (inactive) | – |
| CN1[C@H]2CC(O)C[C@H]1[C@H]1O[C@H]12 (some centres not stated) | – | 23.5 µM (active) |
| O=S(=O)(CC1CS1)c1ccc(Oc2ccccc2)cc1 (configuration not stated) | – | 20.9 µM (active) |
| COc1ccc(CC2NCCc3cc(OC)c(OC)cc32)cc1OC (configuration not stated) | 96.4% (inactive) | – |
| CC=C(C)C(=O)N[C@@H](c1ccccc1)[C@@H](O)C(=O)O[C@H]1C[C@@]2(O)[C@@H](OC(=O)c3ccccc3)[C@@H]3[C@]4(OC(C)=O)CO[C@@H]4C[C@H](O)[C@@]3(C)C(=O)[C@H](OC(C)=O)C(=C1C)C2(C)C | 6.13% (inactive) | – |
| CCCCCC[C@H]1C(=O)O[C@H](C)[C@H](NC(=O)c2cccc(NC=O)c2O)C(=O)O[C@@H](C)[C@@H]1OC(=O)CC(C)C | – | 0.105 µM (active) |
| O=C(Oc1ccc([N+](=O)[O-])cc1)N1CCC(C(O)(c2ccc3c(c2)OCO3)c2ccc3c(c2)OCO3)CC1 | 110% (inactive) | – |
| c1cc2c(cc1[C@H]1OC[C@H]3[C@H]1CO[C@H]3c1ccc3c(c1)OCO3)OCO2 | 94.4% (inactive) | – |
| CC1(N2CCC(n3c([C@@H]4CCCNC4)nc4ccccc43)CC2)CCCCCCC1 | – | 10.5 µM (active) |
| NC1CC1c1ccccc1 (configuration not stated) | 105% (inactive) | – |
| CC(N[C@H]1C[C@H]1c1ccccc1)c1ccc2c(c1)OCCO2 (some centres not stated) | 110% (inactive) | – |
| Oc1ccc2c3c1O[C@H]1c4[nH]c5c(c4C[C@@]4(O)[C@@H](C2)N(CC2CC2)CC[C@]314)C[C@@]1(O)[C@H]2Cc3ccc(O)c4c3[C@@]1(CCN2CC1CC1)[C@H]5O4 | 121% (inactive) | – |
| C[C@]12COC(=O)C[C@@H]1CC[C@@H]1[C@H]2CC[C@@]2(C)[C@H]1CC[C@]2(C)O | 102% (inactive) | – |
| C[C@](O)(COc1ccc(C#N)cc1)C(=O)Nc1ccc(C#N)c(C(F)(F)F)c1 | 90.7% (inactive) | – |
